Reference: PubChem BioAssay (NCI)
About 83,000 compounds went through this panel and 20% of them were active in at least one assay; those are over-represented in the sample as a whole.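 Compound tested at a single concentration for 48 hours in 96-well plates; a percent growth value below 10 was scored as active.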 The source made the active and inactive calls.

What was measured:
Test in all cases: NCI-60 one-dose screen, 48 h (100 = growth as untreated, 0 = no growth, -100 = all killed)
Conditions in all cases: 10 µM unless noted
SR leukemia = tested on: SR leukemia
RPMI-8226 leukemia = tested on: RPMI-8226 leukemia
OVCAR-8 ovarian = tested on: OVCAR-8 ovarian
OVCAR-5 ovarian = tested on: OVCAR-5 ovarian
OVCAR-4 ovarian = tested on: OVCAR-4 ovarian
SK-OV-3 ovarian = tested on: SK-OV-3 ovarian
IGROV1 ovarian = tested on: IGROV1 ovarian
OVCAR-3 ovarian = tested on: OVCAR-3 ovarian
HS 578T breast = tested on: HS 578T breast
NCI/ADR-RES ovarian = tested on: NCI/ADR-RES ovarian

Measured: growth

C=COC(=O)C(C)(C)C
inactive: SR leukemia 91.2% | RPMI-8226 leukemia 99.2% | OVCAR-8 ovarian 107% | OVCAR-5 ovarian 106% | OVCAR-4 ovarian 108% | SK-OV-3 ovarian 107% | IGROV1 ovarian 96.7% | OVCAR-3 ovarian 107% | HS 578T breast 101% | NCI/ADR-RES ovarian 101%

Cc1onc(-c2ccccc2Cl)c1C(=O)Cl
inactive: SR leukemia 83.8% | RPMI-8226 leukemia 99.9% | OVCAR-8 ovarian 95.4% | OVCAR-5 ovarian 103% | OVCAR-4 ovarian 98% | SK-OV-3 ovarian 99% | IGROV1 ovarian 117% | OVCAR-3 ovarian 127% | HS 578T breast 102% | NCI/ADR-RES ovarian 105%

CCOC(=O)Nc1nccs1
inactive: SR leukemia 110% | RPMI-8226 leukemia 100% | OVCAR-8 ovarian 104% | OVCAR-5 ovarian 110% | OVCAR-4 ovarian 109% | SK-OV-3 ovarian 99.9% | IGROV1 ovarian 97.2% | OVCAR-3 ovarian 109% | HS 578T breast 98.7% | NCI/ADR-RES ovarian 112%

CSc1nc2[nH]ncc2c(=O)[nH]1
inactive: SR leukemia 95% | RPMI-8226 leukemia 119% | OVCAR-8 ovarian 106% | OVCAR-5 ovarian 97.7% | OVCAR-4 ovarian 123% | SK-OV-3 ovarian 107% | IGROV1 ovarian 112% | OVCAR-3 ovarian 97.3% | HS 578T breast 92% | NCI/ADR-RES ovarian 99.1%

COc1ccc(C)cc1NC(=O)SC(C)C
inactive: SR leukemia 95.3% [100 µM] | RPMI-8226 leukemia 99% [100 µM] | OVCAR-8 ovarian 105% [100 µM] | OVCAR-5 ovarian 102% [100 µM] | OVCAR-4 ovarian 96.7% [100 µM] | SK-OV-3 ovarian 111% [100 µM] | IGROV1 ovarian 102% [100 µM] | OVCAR-3 ovarian 116% [100 µM] | HS 578T breast 102% [100 µM] | NCI/ADR-RES ovarian 103% [100 µM]

COc1ccc(C2CC(c3ccccc3)=Nc3ccccc3S2)cc1 (stereo unspecified)
inactive: SR leukemia 49% | RPMI-8226 leukemia 82.1% | OVCAR-8 ovarian 115% | OVCAR-5 ovarian 116% | OVCAR-4 ovarian 97.2% | SK-OV-3 ovarian 95.3% | IGROV1 ovarian 92% | OVCAR-3 ovarian 93.3% | HS 578T breast 102% | NCI/ADR-RES ovarian 94.7%

Cc1ccc([N+](=O)[O-])c(C)n1
inactive: SR leukemia 106% | RPMI-8226 leukemia 99.4% | OVCAR-8 ovarian 98.4% | OVCAR-5 ovarian 83.5% | OVCAR-4 ovarian 99.1% | SK-OV-3 ovarian 106% | IGROV1 ovarian 95% | OVCAR-3 ovarian 107% | NCI/ADR-RES ovarian 115%

CC(=O)c1cccc(O)c1
inactive: SR leukemia 90.6% | RPMI-8226 leukemia 105% | OVCAR-8 ovarian 103% | OVCAR-5 ovarian 96.4% | OVCAR-4 ovarian 93.6% | SK-OV-3 ovarian 104% | IGROV1 ovarian 106% | OVCAR-3 ovarian 115% | HS 578T breast 96.5% | NCI/ADR-RES ovarian 100%

O=C1C=CC(=O)C2=C1CCCC2
inactive: SR leukemia 68.1% | RPMI-8226 leukemia 72.4% | OVCAR-8 ovarian 95.1% | OVCAR-5 ovarian 108% | OVCAR-4 ovarian 88% | SK-OV-3 ovarian 89.4% | IGROV1 ovarian 80.5% | OVCAR-3 ovarian 89% | NCI/ADR-RES ovarian 94.8%

COc1ccc(/C=C\C(=O)/C=C/c2ccc(OC)cc2)cc1
inactive: SR leukemia 17.7% | OVCAR-8 ovarian 101% | OVCAR-5 ovarian 107% | OVCAR-4 ovarian 88.6% | SK-OV-3 ovarian 104% | IGROV1 ovarian 92.3% | OVCAR-3 ovarian 85.1% | NCI/ADR-RES ovarian 99.2%
active: RPMI-8226 leukemia -20%

CCN(CC)c1ccc2nc3ccc(N=Nc4ccc(N(C)C)cc4)cc3[n+](-c3ccccc3)c2c1
active: SR leukemia -18.3% | RPMI-8226 leukemia -23.6% | OVCAR-8 ovarian 5.08% | OVCAR-5 ovarian -58.2% | OVCAR-4 ovarian -100% | SK-OV-3 ovarian -8.27% | OVCAR-3 ovarian -30.6% | NCI/ADR-RES ovarian 0.224%
inactive: IGROV1 ovarian 14.5%

O=C(O)CC1=CCCCC1
inactive: SR leukemia 96.7% | RPMI-8226 leukemia 96.6% | OVCAR-8 ovarian 104% | OVCAR-5 ovarian 98.5% | OVCAR-4 ovarian 100% | SK-OV-3 ovarian 117% | IGROV1 ovarian 96.1% | OVCAR-3 ovarian 101% | HS 578T breast 108% | NCI/ADR-RES ovarian 96.9%

CC(C)=CCC[C@@H](C)[C@H]1CC[C@@]2(C)C3=C(CC[C@]12C)[C@@]1(C)CC[C@H](O)C(C)(C)[C@@H]1CC3
inactive: SR leukemia 93.4% | RPMI-8226 leukemia 102% | OVCAR-8 ovarian 102% | OVCAR-5 ovarian 107% | OVCAR-4 ovarian 105% | SK-OV-3 ovarian 108% | IGROV1 ovarian 115% | OVCAR-3 ovarian 122% | NCI/ADR-RES ovarian 110%

NC(=S)N/N=C/c1ccc(Cl)cc1
inactive: SR leukemia 97.1% | RPMI-8226 leukemia 97.8% | OVCAR-8 ovarian 92.9% | OVCAR-5 ovarian 108% | OVCAR-4 ovarian 97.3% | SK-OV-3 ovarian 118% | IGROV1 ovarian 107% | OVCAR-3 ovarian 116% | NCI/ADR-RES ovarian 100%

CN(C)c1ccc(/C=C/C(=O)c2ccc(NC(N)=O)cc2)cc1
inactive: SR leukemia 61.2% | RPMI-8226 leukemia 63.8% | OVCAR-8 ovarian 94.1% | OVCAR-5 ovarian 99.8% | OVCAR-4 ovarian 94% | SK-OV-3 ovarian 105% | IGROV1 ovarian 99.7% | OVCAR-3 ovarian 109% | NCI/ADR-RES ovarian 102%

CC1(C)OC(=O)CC1=O
inactive: SR leukemia 89% | RPMI-8226 leukemia 93.4% | OVCAR-8 ovarian 97.4% | OVCAR-5 ovarian 101% | OVCAR-4 ovarian 106% | SK-OV-3 ovarian 91.6% | IGROV1 ovarian 107% | OVCAR-3 ovarian 113% | NCI/ADR-RES ovarian 105%

CC1=CC(=Nc2ccc(N(C)C)cc2)C=C(C)C1=O
inactive: SR leukemia 88.1% | RPMI-8226 leukemia 39.7% | OVCAR-8 ovarian 88.9% | OVCAR-5 ovarian 108% | OVCAR-4 ovarian 45.2% | SK-OV-3 ovarian 97.1% | IGROV1 ovarian 96.1% | OVCAR-3 ovarian 60% | NCI/ADR-RES ovarian 83.2%

CS(=O)(=O)c1ccc(/C=C\C(=O)O)cc1
inactive: SR leukemia 62.3% | RPMI-8226 leukemia 98.8% | OVCAR-8 ovarian 104% | OVCAR-5 ovarian 105% | OVCAR-4 ovarian 98.2% | SK-OV-3 ovarian 106% | IGROV1 ovarian 120% | OVCAR-3 ovarian 102% | HS 578T breast 81.7% | NCI/ADR-RES ovarian 104%

CC(=O)Oc1c(Cl)cccc1-c1ccccc1
inactive: SR leukemia 99.9% | RPMI-8226 leukemia 99.3% | OVCAR-8 ovarian 100% | OVCAR-5 ovarian 108% | OVCAR-4 ovarian 110% | SK-OV-3 ovarian 104% | IGROV1 ovarian 102% | OVCAR-3 ovarian 103% | NCI/ADR-RES ovarian 97.3%

CCCc1cccc(CCC)c1NC(=O)Nc1cc(Cl)cc(Cl)c1
inactive: SR leukemia 108% | RPMI-8226 leukemia 96.7% | OVCAR-8 ovarian 101% | OVCAR-5 ovarian 104% | OVCAR-4 ovarian 95.3% | SK-OV-3 ovarian 101% | IGROV1 ovarian 108% | OVCAR-3 ovarian 103% | HS 578T breast 98.2% | NCI/ADR-RES ovarian 110%

O=S(=O)(OCCOS(=O)(=O)c1ccccc1)c1ccccc1
inactive: SR leukemia 93.7% | RPMI-8226 leukemia 100% | OVCAR-8 ovarian 97% | OVCAR-5 ovarian 111% | OVCAR-4 ovarian 101% | SK-OV-3 ovarian 96.3% | IGROV1 ovarian 105% | OVCAR-3 ovarian 94.3% | NCI/ADR-RES ovarian 95.5%

O=[N+]([O-])c1c(Cl)ncnc1Cl
inactive: SR leukemia 96% | RPMI-8226 leukemia 96.2% | OVCAR-8 ovarian 104% | OVCAR-5 ovarian 85.7% | OVCAR-4 ovarian 103% | SK-OV-3 ovarian 104% | IGROV1 ovarian 117% | OVCAR-3 ovarian 105% | NCI/ADR-RES ovarian 118%

CCOC(=O)C(C#N)=C1CCN(C)CC1
inactive: SR leukemia 79.9% | RPMI-8226 leukemia 102% | OVCAR-8 ovarian 93% | OVCAR-5 ovarian 111% | OVCAR-4 ovarian 119% | SK-OV-3 ovarian 118% | IGROV1 ovarian 96.9% | OVCAR-3 ovarian 117% | NCI/ADR-RES ovarian 115%

CC(=O)OCC1CCC(COC(C)=O)CC1 (stereo unspecified)
inactive: SR leukemia 95.7% | RPMI-8226 leukemia 103% | OVCAR-8 ovarian 106% | OVCAR-5 ovarian 106% | OVCAR-4 ovarian 111% | SK-OV-3 ovarian 87.9% | IGROV1 ovarian 105% | OVCAR-3 ovarian 102% | NCI/ADR-RES ovarian 99.2%

CN1CCN(C(=S)S)CC1
inactive: SR leukemia 104% | RPMI-8226 leukemia 102% | OVCAR-8 ovarian 109% | OVCAR-5 ovarian 106% | OVCAR-4 ovarian 127% | SK-OV-3 ovarian 111% | IGROV1 ovarian 74.4% | OVCAR-3 ovarian 115% | NCI/ADR-RES ovarian 108%

O=C1CSc2ccccc2N1
inactive: SR leukemia 105% | RPMI-8226 leukemia 95.2% | OVCAR-8 ovarian 94.9% | OVCAR-5 ovarian 116% | OVCAR-4 ovarian 98.9% | SK-OV-3 ovarian 112% | IGROV1 ovarian 105% | OVCAR-3 ovarian 115% | NCI/ADR-RES ovarian 98.8%

N#CC1(O)CCCCC1
inactive: SR leukemia 91.6% | RPMI-8226 leukemia 105% | OVCAR-8 ovarian 94.3% | OVCAR-5 ovarian 98.2% | OVCAR-4 ovarian 126% | SK-OV-3 ovarian 93.6% | IGROV1 ovarian 101% | OVCAR-3 ovarian 104% | NCI/ADR-RES ovarian 94%

COc1ccc2c(c1)Nc1ccccc1S2
inactive: SR leukemia 118% | RPMI-8226 leukemia 95.4% | OVCAR-8 ovarian 102% | OVCAR-5 ovarian 106% | OVCAR-4 ovarian 91.4% | SK-OV-3 ovarian 111% | IGROV1 ovarian 103% | OVCAR-3 ovarian 113% | NCI/ADR-RES ovarian 111%

C=CCS(C)(=O)=O
inactive: SR leukemia 99.4% | RPMI-8226 leukemia 104% | OVCAR-8 ovarian 95.4% | OVCAR-5 ovarian 101% | OVCAR-4 ovarian 113% | SK-OV-3 ovarian 90.3% | IGROV1 ovarian 112% | OVCAR-3 ovarian 108% | NCI/ADR-RES ovarian 104%
